Laboratory results as given in PubChem BioAssay AID540356 (Broad Institute, 2011).
Screen size: about 2,500 compounds; about 360 (14%) were called active.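 Rule for the calls: active = signal-lowering compounds whose fitted half-maximal concentration AC50 is no higher than ten times their top tested concentration; inconclusive = flat curve with 30 to 70% inhibition, or poor fit; inactive = flat within 30%, signal increase, or AC50 above limit.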 Only a sample is shown.

Assay: non-specific inhibitors of H2O2 luminol chemiluminescence – biochemical, luminescence, no ALR or DTT, cherry-pick, artefact control for ALR inhibitor project, dose response (AID 540356)
Details: HRP/H2O2 luminol luminescence counterscreen; series mostly up to 10 µM

SMILES | AC50
Cc1ccc(/C=C2\C(=O)NC(=O)N(CCc3ccc(F)cc3)C2=O)s1 | inactive
CN=C(SCc1ccccc1)c1c(O)n(C)c(=O)n(C)c1=O | inactive
CCc1ccc(N2C(=O)NC(=O)/C(=C\C=C\c3ccco3)C2=O)cc1 | inactive
C=CCN1C(=O)NC(=O)/C(=C\c2ccc(-c3ccccc3[N+](=O)[O-])o2)C1=O | inactive
O=C(O)C12C3CCCC1C32c1ccccc1 (stereo not given) | inactive
N/C(=N\[N+](=O)[O-])N/N=C/c1ccc(O)cc1 | inactive
C/C(CCc1c[nH]c2ccccc12)=N\O | inactive
CCCN1CCc2cccc3c2[C@H]1Cc1ccc(O)c(O)c1-3 | 9.91 µM (active)
CCNc1ccc(P(=S)(N(C)C)N(C)C)cc1 | inactive
Cc1ccc(/C=C2\C(=O)NC(=O)N(Cc3ccccc3Cl)C2=O)o1 | inactive
CNCCc1ccc(O)c(O)c1 | inactive
CC1=NN(c2ccccc2)C(=O)C1/C=C1/C(=O)NC(=O)N(c2cc(C)cc(C)c2)C1=O (stereo not given) | inactive
NCCc1ccc(O)c(O)c1 | 6.13 µM (active)
Cn1c(O)c(/C=N/Nc2ccccc2)c(=O)n(C)c1=O | 1.32 µM (active)
CC(=O)Nc1ccccc1OP1(=O)COc2ccccc2OC1 | inactive
